From PubChem BioAssay

Experiment: Her2 expression decrease, cell viability multiplex – SKBR3 breast tumor cells, AlphaScreen, ATP viability, primary screen (AID 461);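 further: percent of carrier control wells set as 100% viability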
Conditions: SKBR3 Her2 protein level, 18-24 h, measured here: SKBR3 viability, ATP luminescence, at 10 µM
With `CCCCn1cnc2c(cnn2-c2ccc(Cl)cc2)c1=O` the viability was 94.5%.
For `Cc1ccc(N2CCN(C(=O)c3ccccc3Br)CC2)c(C)c1`, the viability was 110%.
For `COc1cccc(CN2CCN(C(=O)c3ccco3)CC2)c1OC`, the viability was 112%.
`CCOC(=O)c1nnn(CC(=O)Nc2cccc(OC)c2)c1C(=O)OCC` showed a viability of 92.5%.
For `O=C(CCN1C(=O)c2ccccc2C1=O)OCN1C(=O)c2ccccc2C1=O`, the viability was 95%.
For `COc1ccccc1CC1(C)NC(=O)N(CC(=O)Nc2cc(C)on2)C1=O` (stereo not given), the viability was 106%.
Compound `c1ccc(CNc2c3c(nc4ncnn24)CCCC3)nc1` has a viability of 95.5%.
Work on `Cc1cc(C(=O)OCCO)c(C#N)c(N)n1` yielded a viability of 92%.
With `CN(c1ccccc1)S(=O)(=O)c1ccc(C(=O)OCC(=O)N2CCOCC2)cc1` the viability was 106%.
With `CCC1C(=O)n2nc(-c3ccccc3)cc2N=C1C` (stereo not given) the viability was 106%.
For `NC(=O)c1c(NC(=O)CSc2nnc(-c3ccco3)n2-c2ccccc2)sc2c1CCC2`, the viability was 76%.
With `CCN(Cc1cc2ccccc2[nH]c1=O)S(=O)(=O)c1ccccc1` the viability was 110%.
`CCOC(=O)C1CCCN(Cc2nc(N)nc(Nc3ccc(C)cc3)n2)C1` (stereo not given) gave a viability of 99.5%.
Work on `COc1cccc(NC(=O)CSc2nnc(-c3cccs3)n2C)c1` yielded a viability of 98%.
Work on `O=C(Nc1cccc(C(=O)N2CCOCC2)c1)c1cccnc1` yielded a viability of 99.5%.
Compound `C=CCn1c(=O)[nH]c2cc(C(=O)N3CCN(c4cc(C)ccc4C)CC3)ccc2c1=O` has a viability of 81.5%.
With `COc1ccc(C2/C(=C(/O)c3cnn(-c4ccccc4)c3C)C(=O)C(=O)N2CCN(C)C)cc1OC` (stereo not given) the viability was 109%.
Compound `COCCN(C(=O)Cn1nnc2ccccc21)C(C(=O)NC1CCCC1)c1cc(OC)ccc1OC` (stereo not given) has a viability of 86%.
For `O=C(OCC(=O)N1CCc2ccccc21)C1=COCCO1`, the viability was 89.5%.
For `O=C(CCn1c(=O)sc2ccccc21)NC1=NCCS1`, the viability was 84%.
Compound `CC(C)COC(=O)C1[C@H]2C(=O)N(Cc3cccs3)C[C@]23C=C[C@H]1O3` (stereo not given in full) has a viability of 102%.
Compound `O=C(Cn1nnc(-c2cccc(C(F)(F)F)c2)n1)NC(=O)NCc1ccco1` has a viability of 89%.
Compound `Cn1c(=O)c(C(=O)Nc2cccnc2)c(O)c2ccccc21` has a viability of 81%.
Work on `O=S(=O)(c1cccc(-c2nnco2)c1)N1CCCC1` yielded a viability of 100%.
With `CCOc1ccc2c(c1)sc1nc(C(=O)OC)cc(=O)n12` the viability was 94%.
For `O=C(c1cccn2c(=O)c3cc(Cl)ccc3nc12)N1CCOCC1`, the viability was 95.5%.
`CC1(C)CNC(=O)CC(C)(C)N1O` gave a viability of 90%.
For `O=C(CSc1nnnn1C1CCCC1)Nc1cccc(NC(=O)c2ccco2)c1`, the viability was 91.5%.
With `Cc1onc(-c2ccccc2)c1C(=O)Nc1ccnn1C1CCCCC1` the viability was 99.5%.
In the case of `O=C1C(c2ccncc2)=C(O)c2ccccc21`, the viability is reported as 100%.
With `CC(NC(=O)Cc1cccs1)c1ccc2c(c1)OCO2` (stereo not given) the viability was 125%.
In the case of `O=C(c1cnn2c(C(F)F)cc(C3CC3)nc12)N1CCOCC1`, the viability is reported as 104%.
`COc1ccc(-c2cc(C(F)F)n3ncc(C(=O)NCC4CCCO4)c3n2)cc1` (stereo not given) gave a viability of 92%.
`Cn1c(SCC(=O)Nc2ccc3c(c2)oc2ccccc23)nnc1-c1ccccc1` showed a viability of 83%.
`COC(=O)Nc1ccc(S(=O)(=O)N(C)CC(F)(F)C(F)F)cc1` gave a viability of 107%.
`Cc1cccc(C2CC(c3ccc(Br)cc3)Nc3nc(N)nn32)c1` (stereo not given) showed a viability of 92.5%.
`Cc1cnc(C(=O)OCC(=O)Nc2ccc(Cl)cc2Cl)cn1` gave a viability of 89.5%.
Work on `CCOC(=O)C1CCN(C(=O)c2ccc(OC)cc2OC)CC1` yielded a viability of 102%.
With `CN(Cc1ccccc1)Cc1c[nH]c2ccccc12` the viability was 87%.
Compound `CCN(C(=O)COC(=O)c1cc(C)n(-c2ccc(F)cc2)c1C)C1CCS(=O)(=O)C1` (stereo not given) has a viability of 85.5%.
